Compound activity deposited in PubChem BioAssay by National Center for Advancing Translational Sciences (NCATS).
Sampled rows, rich in hits. Any-hit rate of the full collection: about 8.8%.
HT1080-NT tox – qHTS for induction of synthetic lethality in tumor cells producing 2HG: qHTS for the HT-1080-NT fibrosarcoma cell line | HT-1080-NT fibrosarcoma viability, CellTiter-Glo ATP luminescence, 48 h | Potency, µM (top dose mostly 46.1 µM), for inactives: top-dose activity, negative = less viability, usual class: cytotoxic | 360,000 compounds, 1.6% hits | AID 686970, 2013;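 note: NT is the 2HG producing partner of a matched IDH1 knockdown line; potency is the fitted concentration of half-maximal effect; 0% = DMSO-treated cells and -100% = media-only wells without cells; nearly all actives have a fitted effect of over 55% in size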
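Viability by CellTiter-Glo luminescence after 48 h compound exposure at 37C of HT-1080-NT cells (750/well, RPMI, 5% FBS). % activity scaled between DMSO wells and medium-only wells, then curve-fitted and categorized by curve class.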
KB-3-1 tox – qHTS assay for MDR1-selective chemotherapeutics: Primary screen using the parental adenocarcinoma cell KB-3-1; KB-3-1 viability, CellTiter-Glo ATP luminescence, 72 h; Potency, µM (highest dose often 46.1 µM), actives largely listed as cytotoxic; 400,000 compounds, 1.4% hits; AID 1347075, 2019; note: potency is the fitted concentration of half-maximal effect; nearly all actives have a fitted effect of over 60% in size
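Luminescent ATP read-out (CellTiter-Glo) measures survival of drug-naive KB-3-1 cells after 72 h compound exposure at 37 °C. Titration series was screened from lowest to highest concentration, with DMSO vehicle plates as background controls.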
KB-V1 cytotox – qHTS assay for MDR1-selective chemotherapeutics: Primary screen using the drug-selected MDR subline cells KB-V1 | Potency, µM (top dose mostly 46.1 µM), usual class: cytotoxic | 400,000 compounds, 3.4% hits | KB-V1 MDR cells viability, CellTiter-Glo, 72 h; note: potency is the fitted concentration of half-maximal effect; nearly all actives have a fitted effect of over 60% in size
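Cytotoxicity toward P-gp-expressing KB-V1 cells was determined as loss of CellTiter-Glo luminescence after 72 h at 37 degrees C. Compounds were tested in quantitative HTS format across a concentration range, with curves fitted to normalized data.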
IL1B secr inh – qHTS for Inhibitors of Inflammasome Signaling: IL-1-beta AlphaLISA Primary Screen; THP-1 LPS/ATP IL-1B secretion, AlphaLISA, 16 h; active compounds read low; activity change, % at 57.5 µM; 360,000 compounds, 4.7% hits; AID 743279, 2014; in the data active = activity change below about -50%; inconclusive = mostly about -30% to -49%
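Secreted IL-1B measured by AlphaLISA bead assay after 16 h compound exposure of THP-1 cells; compounds (final up to 57.5 uM) added 1 h before LPS (250 ng/mL) and ATP (1.25 mM) stimulation; lower signal means less secretion.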
HT1080 IDH1KD tx – qHTS for induction of synthetic lethality in tumor cells producing 2HG: qHTS for the HT-1080-IDH1KD cell line. 360,000 compounds, 2% hits. HT-1080 IDH1 knockdown viability, ATP luminescence, 48 h. Potency, µM (series often up to 46.1 µM), for inactives: at the highest dose activity, negative = toxicity, hits mostly cytotoxic;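 note: potency is the fitted concentration of half-maximal effect; 0% = DMSO wells and -100% = cell-free medium wells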
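CellTiter-Glo luminescence after 48 h compound exposure at 37 degrees C of IDH1-knockdown HT-1080 cells in 5% FBS RPMI. %Activity scaled between DMSO wells and cell-free media wells, with curves fitted and assigned curve classes.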
Active calls of the source: *; i = inactive; ? = inconclusive; . = no result shown; [ ] = dose if it differs, or a comment. Unless noted, calls come from the whole dose curve; as a rule, active = well fitted curve in the direction sought with a large enough effect; inconclusive = small, poorly fitted or top-dose-only effect, or another doubt; inactive = no such curve, though single readings can be large; an effect the other way counts as inactive or inconclusive. Unless noted, % is set by controls: 0 for no effect and ±100 for the full control effect.

SMILES	HT1080-NT tox	KB-3-1 tox	KB-V1 cytotox	IL1B secr inh	HT1080 IDH1KD tx
CC(=O)Nc1cccc(NC(=O)Cn2cnc3c2c(=O)n(C)c(=O)n3C)c1	.	i	i	.	.
Cc1ccc2c(/C=C/c3ccc(N(C)C)cc3)ccnc2c1	.	i	?	.	.
Cc1cc(C)cc(NC(=S)Nc2ccc3cn[nH]c3c2)c1	17%	i	i	-53*	24%
CN(C)CCCN(C(=O)c1ccc(C(=O)c2ccccc2)cc1)c1nc2cc3c(cc2s1)OCCO3	?	i	i	-64*	?
O=C(Nc1ccncc1)c1ccc2ccccc2c1	-9%	i	16µM*	-61*	-7%
O=C1/C(=C/c2ccccc2)CCc2ccc(Cl)nc21	?	i	21µM*	-105*	18µM*
CC(=O)N1CCCc2cc(S(=O)(=O)N(C)CC(=O)Nc3cccc(Cl)c3C)ccc21	.	i	i	.	.
COc1ccc(C(CNC(=O)c2ccc(-c3ccccc3)cc2)N(C)C)cc1OC (stereo not drawn)	18µM*	i	i	?	21µM*
COC(=O)C1=C(C)N(Cc2ccccc2)C(=O)N[C@H]1c1cccc(F)c1	-3%	i	i	3	-3%
Cc1ccc(C(=O)CCC(=O)Nc2ccc(Cl)c(S(=O)(=O)Nc3cccc(Cl)c3)c2)cc1	-16%	i	16µM*	7	-11%
O=C(Nc1cccc(Cl)c1Cl)c1cc(S(=O)(=O)NCc2ccc3c(c2)OCO3)ccc1F	.	i	i	.	.
Cc1cccc(NC(=O)/C(C#N)=C\c2cc(C)n(-c3ccc(C(=O)O)cc3)c2C)c1	2%	i	i	-78*	0%
CCc1nnc(NC(=O)CCC(=O)Nc2ccc(Cl)cc2)s1	6%	i	i	-1	0%
CCC(/C=C1\Sc2ccc(OC)cc2N1CCO)=C\c1sc2ccc(OC)cc2[n+]1CCO	?	2.9µM*	i	-113*	?
CCCC(=O)N(Cc1cc(=O)[nH]c2ccccc12)c1ccc(C)cc1C	-1%	i	i	34	0%
C(=N\Nc1nc2ccccc2[nH]1)/c1cccs1	-4%	i	i	-71*	0%
CCC(C)(C)NC(=O)C(c1sccc1C)N(Cc1ccco1)C(=O)c1csnn1 (stereo not drawn)	2%	i	i	-11	-2%
CCCN(CCC)C(=O)Cn1c(=O)n(-c2ccc(OC)cc2OC)c(=O)c2c3c(sc21)CCC3	.	i	i	.	.
COc1ccc(-c2cc(C(=O)N3CCCCCC3)c3ccccc3n2)cc1OC	-1%	i	i	?	1%
O=C(Nc1ccc2c(c1)OCCO2)c1cnn(-c2ccccc2)n1	22%	i	?	-28	21%
CCCCNC(=S)Nc1ccc([N+](=O)[O-])cc1	?	?	?	-74*	?
Cc1c(/C=N/Nc2nc3ccccc3[nH]2)c2ccccc2n1C	21µM*	?	?	-99*	?
CCOc1ccc(CNCc2c(C(=O)O)c(C)n(Cc3ccc(C)cc3)c2C)cc1	.	i	?	.	.
CCCCNC(=O)C1(C)CCCCN1C(=O)c1cc(OC)ccc1Br (stereo not drawn)	9%	i	i	-96*	?
Cc1onc(-c2ccccc2Cl)c1C(=O)N1CCc2ccccc21	-3%	i	23µM*	2	-10%
SMILES	HT1080-NT tox	KB-3-1 tox	KB-V1 cytotox	IL1B secr inh	HT1080 IDH1KD tx
COC(=O)C1=CN(c2ccc(Oc3ccccc3)cc2)C(N)=C(C#N)C1c1cccc(F)c1 (stereo not drawn)	-24%	i	i	0	-29%
Cc1nn(C)c(C)c1S(=O)(=O)NC1CCCC1	6%	i	i	6	3%
COc1ccc(C[C@H]2CN3C(=NC[C@@H]3C(C)C)N2C[C@H](C)NC(=O)c2ccc(C)c(Br)c2)cc1	-10%	?	i	-57*	-26%
COc1ccc(-c2cc(-c3nc4ccccn4c3NCc3ccccc3)ccc2OC)cc1	?	i	?	-56*	?
Cn1cnc2c(=O)sc3ccccc3c21	-9%	?	?	21	-9%
O=C(c1ccccn1)N1N=C2/C(=C/c3ccc(F)cc3)CCCC2C1c1ccc(F)cc1 (stereo not drawn)	-20%	i	?	-55*	-26%
COc1cc(/C=N\NC(=O)c2ccc(-c3ccccc3)cc2)cc(OC)c1OC(C)=O	-4%	i	i	-50*	-12%
CCSC1=N/C(=C/c2ccsc2)C(=O)N1c1ccccc1	2%	?	?	-3	-14%
O=C1C2CCCN2C(=O)N1CCCCN1CCN(c2cccc(Cl)c2)CC1 (stereo not drawn)	-4%	i	8.2µM*	13	-10%
Cc1ccc(CNC(=O)c2ccc(Cn3c(=O)c4ccccc4n(CC(=O)Nc4ccc(C)cc4C)c3=O)cc2)cc1	.	i	i	.	.
CC(NCCN(C)C)C1CCC2C3CCc4cc(O)ccc4C3CCC12C (stereo not drawn)	?	i	?	-102*	?
CCN(CC)C(=O)Oc1ccc2c(=O)c(-c3ccccc3)coc2c1	-19%	i	21µM*	-54*	-3%
O=C(/C=C/c1ccco1)Nc1nc(-c2ccccn2)cs1	-17%	i	i	124	-19%
COc1ccc2nc(-n3c(O)c(C4=c5ccccc5=NC4=O)[nH]c3=S)sc2c1	-23%	i	i	-6	-24%
COCc1nnc(NC(=O)c2c(-c3c(Cl)cccc3Cl)noc2C)s1	?	i	i	20	21µM*
CC(CC(=O)NC(C)c1ccc2c(c1)OCCO2)c1ccccc1 (stereo not drawn)	7%	i	26µM*	18	-2%
N#CCCCSc1ncccc1-c1nc2ccccc2[nH]1	10%	i	13µM*	-19	3%
CN(C)CCCNC(=O)c1cc(C(=O)c2cccc(Cl)c2Cl)c[nH]1	-23%	i	i	-58*	-26%
O=C(COc1ccc(/C=N/NC(=O)c2cc3ccccc3o2)cc1Cl)Nc1ccccc1	?	7.3µM*	9.2µM*	-98*	?
CCc1ccc(C(=O)CN2C(=O)NC(C)(c3ccc(C)cc3)C2=O)cc1 (stereo not drawn)	-1%	i	i	-3	-1%
CCc1ccc(CCC(=O)Nc2sc3c(c2C#N)CCCC3)o1	4µM*	?	?	32	4.5µM*
